According to PubChem BioAssay AID686978 (National Center for Advancing Translational Sciences (NCATS), 2013):
Among all 420,000 compounds or so, about 64,000 (15%) were called active. Not shown: some 27% with an inconclusive outcome. Only a sample is shown. A number with no mark means an inactive call. Calls follow the shape of the dose curve; as a rule, active = well fitted inhibition curve with a large enough effect; inconclusive = small, poorly fitted or top-dose-only effect; inactive = flat fitted curve, though single readings scatter.

assay: qHTS for Inhibitors of human tyrosyl-DNA phosphodiesterase 1 (TDP1): qHTS in cells in absence of CPT; settings: DT40 Tdp1-/- hTDP1 cells, no CPT, ATP luminescence, 48 h; activity change, negative = growth inhibition: at 46.2 µM (top of the series); also: nearly all actives have a fitted effect of over 55% in size
How it was run: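 Chicken DT40 Tdp1-/- cells complemented with human TDP1, screened without camptothecin (DMSO vehicle only), 400 cells/well. Compounds pin-transferred, cells incubated at 37 °C for at least 48 hr. Growth read as ATP-dependent luminescence (CellTiter-Glo, 30 min at RT).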
% is scaled to controls: 0 for no effect and ±100 for the full control effect; potency is read from the fitted curve at half-maximal effect.

SMILES | activity change, negative = growth inhibition [%] | Potency
CC(=O)c1c(N2CCN(c3ccc(F)cc3)CC2)nc(=S)n(-c2ccccc2)c1C |  | 20.6 µM (active)
CCOCCn1ccc2c(OCC(=O)NCc3ccc(C)cc3)cccc2c1=O | -13.9 | 
O=C(NC(Nc1nc2ccc([N+](=O)[O-])cc2s1)(C(F)(F)F)C(F)(F)F)c1ccccc1 |  | 0.461 µM (active)
Cc1ccc(NC(=O)C(CC(=O)O)C2CCCO2)c(C)c1 (stereo unspecified) | 0.0591 | 
Cc1cnc(CN(C)C(=O)CC2C(=O)NCCN2Cc2cccc(F)c2F)[nH]1 (stereo unspecified) | -2.17 | 
COc1ccc(Cc2nc(-c3ccccn3)no2)cc1OC | 7.04 | 
CCc1ccc(-n2nnc(-c3nc(-c4ccccc4)no3)c2C)cc1 | 3.01 | 
C/C(=N/NC(=O)c1cc(Cl)ccc1O)C12CC3CC(CC(C3)C1)C2 | -1.21 | 
Cc1nnc(SCC(=O)NNC(=O)c2ccc(Cl)cc2)n1CC1CCCO1 (stereo unspecified) | -3.71 | 
O=C(CSc1nncs1)NC1CCCc2ccccc21 (stereo unspecified) | 12.5 | 
COC(=O)CN(c1nc(C)c(Cl)c(OC)n1)S(=O)(=O)c1ccc(C)cc1 | -18.2 | 
CC(=O)NC(=S)NNC(=O)c1ccc(Br)cc1 |  | 5.8 µM (active)
CC/C(=N/Nc1ccccc1)c1cnnc(SC)n1 | 8.67 | 
COc1cc(NC(=O)c2cccnc2SC)cc(OC)c1 | -9.43 | 
O=C(NCC(c1cccnc1)N1CCc2ccccc21)c1cccc(C(F)(F)F)c1 (stereo unspecified) |  | 14.6 µM (active)
CCOc1ccc(NC(=O)C/C(C)=N/NC(=O)Cc2cccs2)cc1 | -1.31 | 
CCc1ccc(CN(Cc2ccco2)C(=O)c2ccccc2Cl)cc1 |  | 20.6 µM (active)
COc1ccc2[nH]c(C(=O)Nc3ccccc3Cl)cc2c1 | -24.8 | 
Cc1cc(=O)oc2c3c(cc(OCC(=O)NCCC(=O)N[C@@H](C)C(=O)O)c12)OC(C)(C)CC3 | -2.86 | 
COc1ccc(Sc2ccc(NC(=O)c3cccc(Cl)c3)cc2C#N)cc1 |  | 23.1 µM (active)
COC(=O)[C@H](C)NC(=O)Nc1ccc(OC(F)(F)F)cc1 | -1.87 | 
Cc1ccc(O)c(NC(=O)c2cc(-c3ccco3)on2)c1 | -20.7 | 
CCN(CC)Cc1cc(C(C)=O)ccc1O | -12 | 
Cc1ccsc1-c1nc(CSCC(=O)NCCN2CCCC2)c(C)o1 | 4.82 | 
CS(=O)(=O)c1ccc2nc(NC(=O)C3C4C=CC(C4)C3C(=O)O)sc2c1 (stereo unspecified) | -12.2 | 
COC(=O)c1c(NC(=O)C2CC(C)=C(C)CC2C(=O)O)sc2c1CCCCC2 (stereo unspecified) | -17.4 | 

SMILES | activity change, negative = growth inhibition [%] | Potency
Cc1nc(C)c(C(=O)Nc2ccc(C)c(F)c2)o1 | -0.916 | 
O=C(COC(=O)c1c2c(nc3ccccc13)CCCC2)c1ccc(Br)s1 |  | 7.31 µM (active)
COc1cccc(NC(=O)Cc2ccc(C)cc2)c1 | -1.58 | 
COc1ccc(CC(=O)n2nc(-c3cccnc3)nc2N)cc1 | 1.94 | 
CCCCCC(=O)Nc1ccc(-c2cn3cccnc3n2)cc1 | -3.49 | 
O=C(Nc1cc(C(F)(F)F)ccc1Cl)c1ccc2c(c1)CCN2S(=O)(=O)c1ccccc1 |  | 11.6 µM (active)
CCn1cc(C(=O)NCc2ccc(C)cc2)c(=O)c2cc(S(=O)(=O)N3CCc4ccccc4C3)ccc21 |  | 11.6 µM (active)
COCCn1c(SCC(=O)Nc2cc(Cl)ccc2OC)nc2c(c1=O)SC(C)C2 (stereo unspecified) |  | 20.6 µM (active)
COc1cc(OC)c(NC(=O)c2cc(S(=O)(=O)N3CCCC3)cn2C)cc1Cl | -7.62 | 
O=C(NC1CCN(C(=S)NCc2ccco2)CC1)c1ccc(F)cc1 | -16.2 | 
COc1cccc(C(=O)NC2(C(F)(F)F)C(=O)Nc3c2c(=O)[nH]c(=O)n3-c2ccc(C)cc2)c1 (stereo unspecified) |  | 23.1 µM (active)
O=C(CCN1Cc2ccccc2OC(c2ccccc2)C1)N[C@@H]1CS(=O)(=O)C[C@H]1O (stereo partly specified) | -13.3 | 
O=C(CCNS(=O)(=O)c1ccccc1C(F)(F)F)NCc1ccc2c(c1)OCO2 | -0.322 | 
CCC1=[N+]([O-])C(C)(/C(C)=N\O)N(O)C1(C)C (stereo unspecified) | 4.6 | 
CC(OC(=O)c1c(F)cccc1F)C(=O)NCCC1=CCCCC1 (stereo unspecified) | -21.2 | 
Cc1cccc(N2CCN(C(=O)c3cc4c(=O)[nH]c5ccccc5c4n3C)CC2)c1C |  | 18.4 µM (active)
COc1cccc(NC(=O)c2nn(-c3ccc(OC)cc3OC)c(=O)c3ccccc23)c1 | -1.05 | 
Nn1c(SCC(=O)NC2CCCC2)nnc1-c1ccccc1F | -8.8 | 
Cc1ccc(-c2csc(NC(=O)Cc3cccs3)n2)cc1C | -1.64 | 
Cc1cc(-c2cccs2)nc(-n2cccc2)n1 | -17.5 | 
COC(=O)Cn1c(=NC(=O)c2cc(OC)c(OC)c(OC)c2)sc2cc(OC)ccc21 | -24.5 | 
Cc1cccc(C)c1N1CCN(S(=O)(=O)N2CCOCC2)CC1 | -27.9 | 
O=C(NNC(=O)C(O)c1ccccc1)NC1CCCCC1 (stereo unspecified) | 9.61 | 
O=C(c1ncn2c1c(=O)[nH]c1ccccc12)N1CCc2ccccc2C1 | -20.7 | 
CC1=C(C)CC(C(=O)NNC(=O)c2csc3c2CCC(C(C)(C)C)C3)C(C(=O)O)C1 (stereo unspecified) | 2.16 | 
